Bioassay records (PubChem)
Hits are enriched below; roughly 19% of the tested compounds scored in any of these assays.
HT1080NT lethal: kills 2HG-producing HT-1080-NT fibrosarcoma cells; Potency, µM (series often up to 46.1 µM), for inactives: at the highest dose activity, negative = less viability, hits mostly cytotoxic; 1.6% of 360,000 active; HT-1080-NT fibrosarcoma viability, CellTiter-Glo ATP luminescence, 48 h;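 also: NT is the 2HG producing partner of a matched IDH1 knockdown line; potency is read from the fitted curve at half-maximal effect; 0% = DMSO-treated cells and -100% = media-only wells without cells; nearly all actives have a fitted effect of over 55% in size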
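HT-1080-NT fibrosarcoma cells (2HG-overproducing), 750 cells/well in RPMI with 5% FBS, dosed after 2 h and incubated 48 h at 37C. CellTiter-Glo luminescence normalized to DMSO and no-cell wells; concentration-response curves fitted and classed.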
DT40 TDP1 no CPT: qHTS for Inhibitors of human tyrosyl-DNA phosphodiesterase 1 (TDP1): qHTS in cells in absence of CPT | Potency, µM (top dose mostly 46.2 µM), inactives show at the highest dose activity change, negative = growth inhibition, usual class: inhibitors | 15% of 420,000 active | DT40 Tdp1-/- hTDP1 cells, no CPT, ATP luminescence, 48 h; also: potency is read from the fitted curve at half-maximal effect; nearly all actives have a fitted effect of over 55% in size
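Stably hTDP1-transfected Tdp1-null chicken DT40 cells were treated with library compounds minus camptothecin and grown for at least 48 hr at 37 °C, after which cellular ATP was quantified by luminescence.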
IL1B secr inh: inhibitors of inflammasome signaling (IL-1 beta secretion) | THP-1 LPS/ATP IL-1B secretion, AlphaLISA, 16 h; hits give low values | activity change, % at 57.5 µM | 4.7% of 360,000 active | AID 743279; in the data active = activity change below about -50%; inconclusive = mostly about -30% to -49%
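THP-1 cells pretreated 1 hr with compounds (up to 57.5 uM final), then stimulated with LPS (250 ng/mL final) plus ATP (1.25 mM final); secreted IL-1B measured by AlphaLISA after 16 hr, decreased signal indicating inhibition.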
DT40 TDP1 CPT: growth inhibition of DT40 Tdp1-/-;hTDP1 cells with camptothecin (screen for TDP1 inhibitors). Potency, µM (doses to about 46.2 µM), for the others: at the top dose activity change, negative = growth inhibition, hits mostly inhibitors. 12% of 420,000 active. chicken DT40 Tdp1-/-;hTDP1 cells + 20 nM CPT, ATP luminescence, 48 h; also: potency is read from the fitted curve at half-maximal effect; nearly all actives have a fitted effect of over 55% in size
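Chicken DT40 Tdp1-/- cells stably complemented with human TDP1 were seeded at 400 cells/well in medium containing 20 nM camptothecin, exposed to pin-transferred compounds, and grown at 37 °C for at least 48 hr. Viability was read as ATP luminescence.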
HT1080 IDH1KD tx: kills HT-1080 cells with IDH1 knockdown; HT-1080 IDH1 knockdown viability, ATP luminescence, 48 h; Potency, µM (doses to about 46.1 µM), for the others: at the highest dose activity, negative = toxicity, most hits filed as cytotoxic; 2% of 360,000 active; AID 686971;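 also: potency is read from the fitted curve at half-maximal effect; 0% = DMSO wells and -100% = cell-free medium wells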
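Luminescent ATP read-out (CellTiter-Glo, 10 min at room temperature) after 48 h compound exposure at 37 °C gave viability of IDH1-knockdown HT-1080 cells. Activity was normalised to DMSO and cell-free wells, then fitted as concentration-response curves.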
Numbers without * were called inactive; ! = a repeat was not active; [ ] = dose if it differs, or a comment. Unless noted, calls follow the shape of the dose curve; as a rule, active = well fitted curve in the direction sought with a large enough effect; inconclusive = small, poorly fitted or top-dose-only effect, or another doubt; inactive = no such curve, though single readings can be large; an effect the other way counts as inactive or inconclusive. Unless noted, % is scaled to controls: 0 for no effect and ±100 for the full control effect.

COc1cc(C(C)=O)ccc1OCCN1CCC(Cc2ccccc2)CC1 was read as HT1080NT lethal -23%, DT40 TDP1 no CPT inconclusive, IL1B secr inh -64*, DT40 TDP1 CPT inconclusive and HT1080 IDH1KD tx inconclusive.
Screening O=C1NC[C@H](c2ccccc2)N(CCCCC2CCCCC2)C1=O returned HT1080NT lethal 27%, DT40 TDP1 no CPT -24%, IL1B secr inh 13, DT40 TDP1 CPT inconclusive and HT1080 IDH1KD tx 23%.
`CCOc1cc(N2CCOCC2)c(OCC)cc1NC(=O)c1ccccc1` gave HT1080NT lethal 16%, DT40 TDP1 no CPT 16µM*, IL1B secr inh -18, DT40 TDP1 CPT 21µM* and HT1080 IDH1KD tx 9%.
For Cc1ccccc1NC(=O)c1ccc(F)c(S(=O)(=O)N2CCN(c3ccccn3)CC2)c1 the results were HT1080NT lethal inconclusive, DT40 TDP1 no CPT 11µM*, IL1B secr inh -23, DT40 TDP1 CPT 28µM* and HT1080 IDH1KD tx -29%.
Brc1ccc(-c2nnc3sc(CN4CCCCC4)cn23)cc1 was read as DT40 TDP1 no CPT -25% and DT40 TDP1 CPT -9%.
Screening COc1cc(/C=N/NC(=O)CCC(=O)NCc2ccccc2)cc(OC)c1OC returned HT1080NT lethal 6%, DT40 TDP1 no CPT -5%, IL1B secr inh 19, DT40 TDP1 CPT -4% and HT1080 IDH1KD tx 2%.
For Cc1cc(/C=N/n2cnnc2)c(C)n1-c1ccc(OCc2ccc(Cl)cc2)cc1 the results were HT1080NT lethal -18%, DT40 TDP1 no CPT 3.3µM*, IL1B secr inh -82*, DT40 TDP1 CPT 4.6µM* and HT1080 IDH1KD tx inconclusive.
For CC(=O)c1cc(C#N)c(SCC(=O)OC(C)C)nc1C the results were HT1080NT lethal 4%, DT40 TDP1 no CPT inconclusive, IL1B secr inh 11, DT40 TDP1 CPT inconclusive and HT1080 IDH1KD tx 0%.
For Cc1cc(NC(=O)CSc2nnc(-c3ccc([N+](=O)[O-])cc3)o2)no1 the results were HT1080NT lethal 10%, DT40 TDP1 no CPT 3%, IL1B secr inh -4, DT40 TDP1 CPT -4% and HT1080 IDH1KD tx -7%.
Screening O=Nc1c(O)[nH]c2c(F)cccc12 returned HT1080NT lethal -6%, DT40 TDP1 no CPT -2%, IL1B secr inh 4, DT40 TDP1 CPT 1% and HT1080 IDH1KD tx -6%.
Screening CCC(Cc1ccccc1)NC(=O)C1CC1 (configuration not stated) returned HT1080NT lethal 6%, DT40 TDP1 no CPT 11%, IL1B secr inh 8, DT40 TDP1 CPT 0% and HT1080 IDH1KD tx 9%.
`COc1ccccc1C1=CC(=O)C[C@H](c2ccc(Cl)cc2)C1` gave HT1080NT lethal inconclusive, DT40 TDP1 no CPT inconclusive, IL1B secr inh -54*, DT40 TDP1 CPT 15µM* and HT1080 IDH1KD tx inconclusive.
For Cc1ccc(-c2noc(CCC(=O)NCCCN3CCN(c4ccc(F)cc4)CC3)n2)cc1 the results were HT1080NT lethal 23µM*, DT40 TDP1 no CPT 7.3µM*, IL1B secr inh -68*, DT40 TDP1 CPT 6.5µM* and HT1080 IDH1KD tx -12%[9.24 µM].
Screening CCCCNc1c(-c2ccc(SC(C)CC)cc2)nc2ccc(Cl)cn12 (configuration not stated) returned HT1080NT lethal -6%, DT40 TDP1 no CPT 29µM*, IL1B secr inh 0, DT40 TDP1 CPT inconclusive and HT1080 IDH1KD tx -3%.
Screening Cc1ccccc1NS(=O)(=O)c1cc(C(=O)Nc2cccc([N+](=O)[O-])c2)ccc1C returned HT1080NT lethal inconclusive, DT40 TDP1 no CPT inconclusive, IL1B secr inh inconclusive, DT40 TDP1 CPT inconclusive and HT1080 IDH1KD tx 21µM*.
For Cc1ccc(N2CC(C(=O)OCC(=O)Nc3ccccc3F)CC2=O)cc1 (configuration not stated) the results were HT1080NT lethal -18%, DT40 TDP1 no CPT 8%, IL1B secr inh 16, DT40 TDP1 CPT 0% and HT1080 IDH1KD tx -4%.
CCn1cc(C(=O)NC2CCCCC2C)c(=O)c2ccc(C)nc21 (configuration not stated) was read as HT1080NT lethal 8%, DT40 TDP1 no CPT 11µM*, IL1B secr inh -21, DT40 TDP1 CPT inconclusive and HT1080 IDH1KD tx 15%.
`Cc1ccc(-n2cc(CN3CCN(c4ccccn4)CC3)c(-c3ccc(F)cc3)n2)cc1` gave HT1080NT lethal 10%, DT40 TDP1 no CPT 16µM*, IL1B secr inh inconclusive, DT40 TDP1 CPT 4% and HT1080 IDH1KD tx inconclusive.
`O=C(Nc1cccc(F)c1)N1CC[C@@]2(CCCN(S(=O)(=O)c3ccccc3)C2)C1` gave DT40 TDP1 no CPT inconclusive and DT40 TDP1 CPT -6%.
Cc1ccc(Cl)cc1NC(=O)C1CCC(CNS(=O)(=O)c2cccc3nsnc23)CC1 (configuration not stated) was read as DT40 TDP1 no CPT inconclusive and DT40 TDP1 CPT -4%.
`COc1ccc(-c2nnc(SCC(=O)Nc3nc4ccccc4s3)n2C)cc1` gave HT1080NT lethal 11%, DT40 TDP1 no CPT -14%, IL1B secr inh -2, DT40 TDP1 CPT 1% and HT1080 IDH1KD tx 6%.
For COc1cc(C)c(NC(=O)COc2ccc3c(c2)OCO3)cc1C the results were HT1080NT lethal 24%, DT40 TDP1 no CPT inconclusive, IL1B secr inh -18, DT40 TDP1 CPT -21% and HT1080 IDH1KD tx 17%.
For CNC(=O)C1CCC(Cn2c(=O)c3sccc3n(CC(=O)Nc3ccc(C)cc3C)c2=O)CC1 (configuration not stated) the results were DT40 TDP1 no CPT -9% and DT40 TDP1 CPT -5%.
`O=C(C[C@@H]1C/C=C/CC[C@@H](Cc2ccc(F)cc2)C(=O)OC[C@H](Cc2ccccc2)NC1=O)N[C@H](CO)Cc1ccccc1` gave HT1080NT lethal inconclusive, DT40 TDP1 no CPT 5.2µM*, IL1B secr inh -18, DT40 TDP1 CPT 9.2µM* and HT1080 IDH1KD tx inconclusive.
CCN(CC)c1ccc(S(=O)(=O)N2CCOCC2)cc1NC(=O)CSC(=S)N1CCCC1 was read as HT1080NT lethal -11%, DT40 TDP1 no CPT 10µM*, IL1B secr inh inconclusive, DT40 TDP1 CPT 18µM* and HT1080 IDH1KD tx 0%.
